Bioassay records as filed in PubChem BioAssay.
DT40 TDP1 no CPT: qHTS for Inhibitors of human tyrosyl-DNA phosphodiesterase 1 (TDP1): qHTS in cells in absence of CPT. DT40 Tdp1-/- hTDP1 cells, no CPT, ATP luminescence, 48 h. Potency, µM (series often up to 46.2 µM), without a hit: top-dose activity change, negative = growth inhibition, actives largely listed as inhibitors. hit rate 15% among 420,000. AID 686978, 2013; further: potency means the concentration at half of the fitted maximal effect; on the % scale 0 is the no-effect control and ±100 the full control effect; nearly all actives have a fitted effect of over 55% in size
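Chicken DT40 Tdp1-/- cells complemented with human TDP1, screened without camptothecin (DMSO vehicle only), 400 cells/well. Compounds pin-transferred, cells incubated at 37 °C for at least 48 hr. Growth read as ATP-dependent luminescence (CellTiter-Glo, 30 min at RT).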
D3 antag: D3 dopamine receptor (human) antagonism; P35462; D3R cells, DiscoveRx beta-arrestin luminescence, antagonist mode; stronger effect = lower value; max response, negative = inhibition, %; hit rate 2.5% among 360,000; AID 652054; in the data active means max response below about -50%; inconclusive means no clear call, values can overlap the other calls; further: on the % scale 0 is the no-effect control and ±100 the full control effect
Target sequence (P35462 whole entry, looked up): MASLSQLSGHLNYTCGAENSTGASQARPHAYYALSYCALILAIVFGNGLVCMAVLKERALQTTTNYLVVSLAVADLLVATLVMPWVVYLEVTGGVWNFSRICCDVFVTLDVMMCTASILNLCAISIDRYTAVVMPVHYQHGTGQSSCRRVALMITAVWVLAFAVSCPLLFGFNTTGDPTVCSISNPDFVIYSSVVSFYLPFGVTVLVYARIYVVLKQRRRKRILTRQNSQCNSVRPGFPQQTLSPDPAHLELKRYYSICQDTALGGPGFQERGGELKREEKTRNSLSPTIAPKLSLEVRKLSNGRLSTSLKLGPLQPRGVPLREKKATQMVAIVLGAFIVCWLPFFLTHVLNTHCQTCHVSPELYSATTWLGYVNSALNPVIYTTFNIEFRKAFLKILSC
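Cells expressing the human receptor were seeded at 1500 cells/well, incubated overnight at 37 degrees C in 5% CO2, then exposed to library compounds with dopamine controls for 90 minutes at 37 degrees C before luminescent detection.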
ClpP mod: qHTS Assay for Activators of ClpP | purified B. subtilis ClpP, FRET peptide cleavage, 20 min | AID 651965, 2013 | Potency, µM (top dose mostly 57.5 µM), for inactives: at the top dose activity change, negative = active | ATP-dependent Clp protease proteolytic subunit (Bacillus subtilis (strain 168)), P80244 | hit rate 1.9% among 340,000; active means well fitted falling curve with a large enough effect; inconclusive means small, poorly fitted or top-dose-only effect; inactive means no such curve, though single readings can be large or run the other way; further: potency means the concentration at half of the fitted maximal effect; the source files actives as falling curves though it sought activators and does not explain the sign; nearly all actives have a fitted effect of over 65% in size
Target sequence (P80244 whole entry, looked up): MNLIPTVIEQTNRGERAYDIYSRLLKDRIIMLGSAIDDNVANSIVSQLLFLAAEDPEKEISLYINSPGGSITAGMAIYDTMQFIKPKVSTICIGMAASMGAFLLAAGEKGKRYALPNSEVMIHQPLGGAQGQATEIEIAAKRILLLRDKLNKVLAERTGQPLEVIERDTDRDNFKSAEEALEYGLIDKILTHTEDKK
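Purified B. subtilis ClpP, 10 microg/mL final in Tris/HCl pH8 with KCl, BSA, glycerol and Tween-20, cleaved an Abz/nitrotyrosine-quenched decapeptide. Fluorescence (ex 320, em 430) was read at 0 and 20 min at room temperature. Delta was normalized to 5.8 microM ADEP and DMSO/no-enzyme controls.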
DRD3 agonist: D3 dopamine receptor (human) agonism. P35462. D3R DiscoveRx beta-arrestin cells, luminescence, 90 min. max activation, %. hit rate 0.58% among 410,000; in the data active means max activation above about 30%; further: 0% is about no effect
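Agonist mode: compounds and dopamine controls were applied to plated cells for 90 min at 37 degrees C after an overnight attachment at 1500 cells/well. Luminescent read-out followed 30 - 60 minutes at room temperature with DiscoveRx detection reagent.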
IL1B secr inh: inflammasome signaling inhibition, IL-1 beta readout; THP-1 LPS/ATP IL-1B secretion, AlphaLISA, 16 h; stronger effect = lower value; activity change, % at 57.5 µM; hit rate 4.7% among 360,000; in the data active means activity change below about -50%; inconclusive means mostly about -30% to -49%; further: on the % scale 0 is the no-effect control and ±100 the full control effect
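THP-1 cells pretreated 1 hr with compounds (up to 57.5 uM final), then stimulated with LPS (250 ng/mL final) plus ATP (1.25 mM final); secreted IL-1B measured by AlphaLISA after 16 hr, decreased signal indicating inhibition.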
TDP1 cell CPT: DT40-hTDP1 cell growth loss with CPT; hit rate 12% among 420,000; Potency, µM (highest dose often 46.2 µM), without a hit: at the top dose activity change, negative = growth inhibition, most hits filed as inhibitors; chicken DT40 Tdp1-/-;hTDP1 cells + 20 nM CPT, ATP luminescence, 48 h; further: potency means the concentration at half of the fitted maximal effect; on the % scale 0 is the no-effect control and ±100 the full control effect; nearly all actives have a fitted effect of over 55% in size
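Chicken DT40 Tdp1-/- cells stably complemented with human TDP1 were seeded at 400 cells/well in medium containing 20 nM camptothecin, exposed to pin-transferred compounds, and grown at 37 °C for at least 48 hr. Viability was read as ATP luminescence.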
Active calls of the source: *; u = inconclusive; x = no result given; [ ] = dose if it differs, or a comment. Sampled rows, rich in hits. Any-hit rate of the full collection: about 21%. Unless noted, the call rests on the fitted dose curve; in most records, active means well fitted inhibition curve with a large enough effect; inconclusive means small, poorly fitted or top-dose-only effect; inactive means flat fitted curve, though single readings scatter.

SMILES	DT40 TDP1 no CPT	D3 antag	ClpP mod	DRD3 agonist	IL1B secr inh	TDP1 cell CPT
S=c1[nH]nc(COc2ccccc2)n1/N=C/c1ccc(Cl)cc1	-19.3%	4.2	x	-19.0	54.1	32.8%
COc1cccc(-c2cc(C(=O)Nc3cccnc3)no2)c1	13µM*	15.0	10.0%	0.9	28.2	20.6µM*
C=CCc1ccc(OCCCCN2CCC(C)CC2)c(OC)c1	16.4µM*	-58.6*	-2.9%	-18.7	-7.5	u
O=C(O)Cc1ccc(S(=O)(=O)N2CCCC2)s1	2.8%	3.4	-8.3%	4.6	17.6	-4.1%
Oc1nc(Nc2ccc(F)cc2)sc1/C=C1\C=Nc2ccccc21	-29.6%	-10.5	x	-1.7	-78.1*	u
Cc1ccc(C(=O)NC2CCCC2)cc1S(=O)(=O)N1CCCCC1	11.0%	9.5	-1.3%	1.0	27.0	-21.7%
Cc1cccc(-c2nc3cc(NC(=O)C4CCCO4)ccc3o2)c1 (configuration not stated)	u	38.5	u	0.3	-2.8	u
COc1cccc(-c2nc3ccccc3s2)c1	4.5%	19.8	28.2µM*	7.1	0.0	-18.4%
CCCN1C(=O)/C(=N\OCC(=O)NC23CC4CC(CC(C4)C2)C3)c2ccccc21	16.4µM*	-18.2	1.7%	-3.5	-3.6	16.4µM*
S=c1[nH]nc(-c2cc(-c3ccccc3)n[nH]2)n1/N=C/c1ccc(Cl)c(Cl)c1	u	-8.2	x	-3.8	63.1	u
O=C(CN1CCNCC1)NCCSc1ccc(Cl)cc1	-3.6%	-1.9	x	-6.1	-7.1	14.6%
Cn1nnnc1SCCNCc1cc(Br)ccc1OCc1ccccc1Cl	16.4µM*	x	0.4%	-15.5	x	23.1µM*
COc1cccc2c1cc1c(=O)n(CC(=O)N3CCN(c4ccc(F)cc4)CC3)nc(C)n12	-15.7%	x	20µM*	15.1	x	3.3%
COC(=O)[C@]12CCCCC=C1N(Cc1ccccc1)C(=O)[C@H](CC(=O)NCc1cccs1)C2	-25.8%	7.3	-6.8%	0.4	-6.5	u
Cc1ccc(CNC(=O)CC(C)S(=O)(=O)c2ccc3c(c2)NC(=O)CS3)o1 (configuration not stated)	u	-11.7	-3.7%	-2.0	-15.9	-33.2%
O=C(NC1CC(=O)N(c2cccc(F)c2)C1)c1ccc(S(=O)(=O)N2CCCC2)cc1 (configuration not stated)	u	x	0.6%	10.8	x	u
Cc1ccc(CN2CCN(CC(C)C)C(CCO)C2)s1 (configuration not stated)	-15.1%	7.9	x	-4.0	0.0	11.3%
CC(Sc1nnc(-c2cccnc2)o1)C(=O)NC1CCCCC1 (configuration not stated)	-0.4%	12.6	0.0%	2.4	7.4	-2.4%
O=C1c2cccnc2C(=O)N1CO	-24.7%	11.1	-2.5%	9.0	-18.3	3.5%
COc1ccccc1/C=C/CN1CCN(c2ccccc2)CC1	u	-64.0*	-2.6%	18.9	u	u
CC1CCCN(C(=O)COC(=O)c2ccc[nH]c2=O)C1 (configuration not stated)	-10.4%	u	-21.1%	-15.9	16.1	4.5%
O=C(CSc1ccccc1)N1CCN(c2ccccn2)CC1	u	-16.0	x	-15.5	-10.0	4.4%
CC(=O)Nc1ccccc1C(=O)N1CC2(C)CC1CC(C)(C)C2 (configuration not stated)	-1.0%	6.4	0.9%	1.6	9.2	-5.0%
COc1ccc2c(c1)-c1nc(NC(=O)c3cc(Cl)ccc3OC)sc1CC2	u	x	-12.1%	8.6	x	8.2µM*
Cc1onc(-c2c(F)cccc2Cl)c1C(=O)Oc1ccccc1	13µM*	u	-2.6%	-1.7	13.3	u
SMILES	DT40 TDP1 no CPT	D3 antag	ClpP mod	DRD3 agonist	IL1B secr inh	TDP1 cell CPT
O=C(/C=C/c1ccc(F)cc1)c1ccc(N2CCOCC2)cc1	u	10.7	x	5.4	-58.6*	20.6µM*
Nc1c(C(=O)Nc2ccc(C(=O)O)cc2)sc2nc3c(cc12)CCCC3	u	x	-26.8%	16.0	x	-3.7%
CCC(=O)N(C)C[C@H]1Oc2cc(-c3cccnc3)ccc2S(=O)(=O)N([C@H](C)CO)C[C@H]1C	-19.1%	-27.5	-0.2%	-3.9	-19.6	-7.8%
O=C(Nc1ccc(O)c(-c2nc3ccccc3s2)c1)c1cccs1	-21.5%	-20.7	28.2µM*	-12.6	25.2	-6.3%
O=C(Oc1ccccc1)N1CCC2(CCCN(c3ccncc3)C2)CC1	14.6µM*	x	x	x	x	20.6µM*
COc1cccc(-c2cncnc2NC2CCNCC2)c1	-4.4%	x	x	x	x	2.9%
Cc1cccc(C(=O)N2CCN(c3ccccn3)CC2)c1	-16.2%	-7.2	-21.7%	-1.0	-12.0	-22.7%
COc1ccccc1N1CCN(c2ccc3c(c2)S(=O)(=O)c2cccc(C(=O)NCc4cccc(F)c4)c2C3=O)CC1	1.64µM*	-0.6	-3.3%	-7.2	-10.1	u
Cc1ccc2c(c1)nnn2C1CCN(S(=O)(=O)c2cccc(S(=O)(=O)N(C)C)c2)CC1	14.6µM*	18.8	1.4%	5.0	-16.5	18.4µM*
Cc1cc(Cl)ccc1NS(=O)(=O)c1ccc2c(c1)CCN2S(C)(=O)=O	20.6µM*	x	-1.6%	-7.1	x	u
CCOC(=O)c1c(-c2ccc(C)cc2)csc1NC(=O)/C(C#N)=C/c1ccc(O)c(OC)c1	14.6µM*	-4.1	x	0.9	-21.7	u
CCOC(=O)N1CCN(Cc2ccc3c(c2)CN(C(=O)c2ccc4ncccc4c2)CCO3)CC1	23.1µM*	x	x	x	x	-11.0%[9.04 µM]
O=C(NCCN1CCCC1)c1ccc2c(c1)N(Cc1ccc(F)cc1)C(=O)c1ccccc1S2=O (configuration not stated)	u	-7.1	-3.1%	-5.2	-24.0	u
OCCC1CN(Cc2cc(F)ccc2F)CCN1CCCc1ccccc1 (configuration not stated)	-16.9%	-85.6*	-2.8%	-17.7	0.0	-30.0%
CC1(C)CC2CC(C)(CN2C(=O)c2ccc([N+](=O)[O-])cc2)C1 (configuration not stated)	u	2.7	2.2%	0.4	0.1	20.6µM*
COc1ccc(N(C(C)C(=O)N2CCCC2)S(C)(=O)=O)cc1 (configuration not stated)	-5.6%	-0.8	-0.4%	0.4	18.7	7.4%
O=C(COC(=O)CN1C(=O)c2ccccc2C1=O)NC1CCCCC1	10.7%	1.4	-0.8%	-1.6	13.2	-17.4%
O=C(Nc1ccccc1N1CCOCC1)c1ccc([N+](=O)[O-])o1	14.6µM*	12.2	0.5%	2.3	-1.3	11.6µM*
